Source: PubChem BioAssay (NCATS)
Inconclusive results are not listed. Where a call stands in place of a potency, no number is given. The source made the active and inactive calls. The call rests on the fitted dose curve; in most records, active means well fitted cell-killing curve with a large enough effect; inconclusive means small, poorly fitted or top-dose-only effect; inactive means flat fitted curve, though single readings scatter.

experiment: Quantitative highthroughput screen to assess conditional lethalithy of P12 Ichikawa cells grown in RPMI1640 with dialyzed fetal bovine serum (RPMI+ds) (AID 1963880); conditions: ATP luminescence, 48 h; Potency: P12-Ichikawa viability; series mostly up to 45.8 µM; further: nearly all actives have a fitted effect of over 35% in size
Method in brief: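 Each medium arm—HPLM with 10% dialyzed FBS, or RPMI1640 with 5 mM glucose and 10% untreated or dialyzed FBS—was screened against an 11-point, 3-fold compound titration for 48 h at 37 °C, with CellTiter-Glo luminescence as endpoint.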
Potency means the concentration at half of the fitted maximal effect.

Row | Structure (SMILES) | Potency
1 | Cn1c(=O)n(-c2ccc(C(C)(C)C#N)cc2)c2c3cc(-c4cnc5ccccc5c4)ccc3ncc21 | 1.66 µM (active)
2 | CCN(CC)Cc1ccc2cc(COC(=O)Nc3ccc(C(=O)NO)cc3)ccc2c1 | 2.35 µM (active)
3 | Cn1cc(C[C@@H](N)C(=O)O)c2ccccc21 | inactive
4 | COCCNCCCn1c(C(=O)CF)c(-c2ccc(C)cc2)c2c(N)ncnc21 | inactive
5 | COc1ncc(-c2ccc3c(Nc4cc(Oc5cc(F)cc(F)c5)cc(C(=O)O)c4)c(S(=O)(=O)NC4CC4)cnc3c2)c(OC)n1 | inactive
6 | O=C(c1ccc(F)cc1)C1CCN(CCn2c(=O)[nH]c3ccccc3c2=O)CC1 | inactive
7 | NS(=O)(=O)c1ccc(Nc2nc(OCC3CCCCC3)c3[nH]cnc3n2)cc1 | 0.296 µM (active)
8 | Cc1cnc(NC(=O)Nc2cc(Br)c(C)cc2OC[C@@H]2CNCCO2)cn1 | 13.2 µM (active)
9 | Cc1ccc(C(=O)Nc2cccc(C(F)(F)F)c2)cc1Nc1nc(-c2cccnc2)nc2c1cnn2C | inactive
10 | NCCc1ccc(O)c(O)c1 | inactive
11 | CCN(CCO)CCCOc1ccc2c(Nc3cc(CC(=O)Nc4cccc(F)c4)[nH]n3)ncnc2c1 | 0.187 µM (active)
12 | CN[C@@H](C)[C@H]1[C@H](O)C[C@@]2(C)[C@@H]3CC[C@H]4C(C)(C)[C@@H](NC)CC[C@@]45C[C@@]35CC[C@]12C | inactive
13 | CCC(c1ccc(O)cc1)C(CC)c1ccc(O)cc1 (stereo not drawn) | inactive
14 | Cc1ccc(C(=O)c2cc(O)c(O)c([N+](=O)[O-])c2)cc1 | inactive
15 | CCOC(=O)[C@@H](N)CCC(=O)N[C@@H](CSCc1ccccc1)C(=O)N[C@@H](C(=O)OCC)c1ccccc1 | inactive
16 | CC(C)(C)c1cc(C(C)(C)C)c(NC(=O)c2c[nH]c3ccccc3c2=O)cc1O | inactive
17 | NC(=O)NO | 9.35 µM (active)
18 | Nc1ccccc1NC(=O)c1ccc(CNC(=O)OCc2cccnc2)cc1 | 2.35 µM (active)
19 | COc1cccc(OC)c1-c1cc(C(=O)NC2(C(=O)O)C3CC4CC(C3)CC2C4)nn1-c1ccnc2cc(Cl)ccc12 (stereo not drawn) | inactive
20 | Cc1cn(CCN2CCN(c3ccccc3-c3cc(C#N)cc(C(=O)NCCCN4CCCC4)c3)CC2)c2ccccc12 | 7.41 µM (active)
21 | CCCCCN(CCC12CC3CC(CC(C3)C1)C2)C(=O)NCCCc1ccncc1 | inactive
22 | COC(=O)N[C@H](C(=O)N[C@@H](Cc1ccccc1)[C@@H](O)CN(Cc1ccc(-c2ccccn2)cc1)NC(=O)[C@@H](NC(=O)OC)C(C)(C)C)C(C)(C)C | inactive
23 | Nc1c2c(nc3ccccc13)CCCC2 | inactive
24 | NS(=O)(=O)c1cccc2c1C(=O)c1cccc(O)c1C2=O | 26.4 µM (active)
25 | CNC(=O)c1cc(Oc2ccc(NC(=O)Nc3ccc(Cl)c(C(F)(F)F)c3)c(F)c2)ccn1 | inactive
26 | O=S(=O)(O)CCS | 8.33 µM (active)
27 | CCN(c1ccccc1)c1cc(NC)[n+](C)c(C)n1 | inactive
28 | CCn1c(C(=O)N(C2CC2)C2CC2)cc2c3c(ncn3C)c(Nc3cc(C)n(C)n3)nc21 | inactive
